Screening data as filed in PubChem.
Sampled rows, rich in hits. Any-hit rate of the full collection: about 2%.
GC-B act: human GC-B receptor activators, primary screen, HEK293 GC-B cells, cGMP TR-FRET, EC30 CNP; 0% at EC30 CNP, 100% saturating CNP; 0.11% of 370,000 active; activation, % at 10 µM;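 active = activation at 10 µM reaching about 35% in either raw or pattern-adjusted values, limit read from the data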
Neddyl block: inhibitors of cullin neddylation, primary screen, biochemical, TR-FRET, uHTS, NAE and Ubc12. NEDD8-conjugating enzyme Ubc12 (Homo sapiens) + NEDD8-activating enzyme E1 regulatory …. 0.58% of 360,000 active. AID 651699, 2012. inhibition, % at 25 µM; in the data active = inhibition above about 36%
PfG6PD inh: PfG6PD enzyme inhibitors, primary screen, biochemical, fluorescence intensity, uHTS | glucose-6-phosphate dehydrogenase-6-phosphogluconolactonase (Plasmodium falciparum 3D7) | PfGluPho enzyme, NADPH resazurin-diaphorase fluorescence | inhibition, % at 20 µM | 0.78% of 350,000 active | AID 504690, 2011;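 active = inhibition reaching at least a set limit at 20 µM in the primary screen, cut at about 59% in these data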;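 note: 0% = DMSO wells with substrate and 100% = DMSO wells lacking glucose-6-phosphate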
NPR1 activator: GC-A stimulated cGMP production enhancers – HEK293 GC-A cells, cGMP TR-FRET, EC30 ANP, primary screen | 0.14% of 370,000 active | activation, % at 10 µM | 0% at EC30 ANP, 100% saturating ANP | AID 1671463, 2021 | Atrial natriuretic peptide receptor 1 (Homo sapiens), P16066; in the data active = activation above about 40%
A3G deaminase: APOBEC3G DNA deaminase inhibitors, primary screen, biochemical, fluorescence, single-stranded DNA substrate, uHTS; DNA dC->dU-editing enzyme APOBEC-3G (Homo sapiens), Q9HC16; recombinant A3G, ssDNA deamination FAM/TAMRA fluorescence; inhibition, % at 20 µM; 0.28% of 330,000 active;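 active = inhibition of at least 40% at 20 µM, with no more than 30% in the related APOBEC3A deaminase screen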;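 note: plate controls were DMSO wells with A3G for no effect and wells lacking A3G enzyme for full effect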
Target sequence (Q9HC16 whole entry, looked up): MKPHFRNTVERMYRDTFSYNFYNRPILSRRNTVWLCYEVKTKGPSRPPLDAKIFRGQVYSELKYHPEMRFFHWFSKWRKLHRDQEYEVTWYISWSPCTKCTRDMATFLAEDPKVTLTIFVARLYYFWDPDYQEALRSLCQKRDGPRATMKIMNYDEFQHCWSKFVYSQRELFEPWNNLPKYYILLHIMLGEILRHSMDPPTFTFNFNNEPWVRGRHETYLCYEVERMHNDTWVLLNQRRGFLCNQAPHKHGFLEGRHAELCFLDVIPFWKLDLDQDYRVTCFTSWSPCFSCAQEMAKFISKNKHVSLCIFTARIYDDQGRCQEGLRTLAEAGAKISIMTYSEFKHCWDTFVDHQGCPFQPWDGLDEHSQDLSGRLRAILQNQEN
APOBEC3A inh: APOBEC3A ssDNA deaminase inhibitors, primary screen, selectivity assay for APOBEC3G inhibitor project, biochemical, FAM/TAMRA oligo cleavage fluorescence. inhibition, % at 20 µM. AID 493011, 2011. recombinant A3A, FAM/TAMRA ssDNA deamination fluorescence. DNA dC->dU-editing enzyme APOBEC-3A (Homo sapiens), P31941. 0.41% of 330,000 active;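 active = at least 40% inhibition at 20 µM here, with at most 30% in a related deaminase screen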;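 note: plate controls were A3A with DMSO for no effect and wells lacking A3A enzyme for full effect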
Target sequence (P31941 whole entry, looked up): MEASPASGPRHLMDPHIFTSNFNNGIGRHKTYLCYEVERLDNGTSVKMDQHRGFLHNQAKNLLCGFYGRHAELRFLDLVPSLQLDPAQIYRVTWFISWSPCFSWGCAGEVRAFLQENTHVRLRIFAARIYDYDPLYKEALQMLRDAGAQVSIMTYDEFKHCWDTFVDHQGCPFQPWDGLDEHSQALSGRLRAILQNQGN
PfGluPho conf: PfG6PD inhibitors, hit retest, confirmation, biochemical, fluorescence intensity, single concentration. shares compounds with PfG6PD inh. recombinant PfGluPho, NADPH-diaphorase-resazurin fluorescence. inhibition, % at 20 µM. 34% of 2,400 active. AID 504753, 2011;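 active = inhibition of at least 50% at 20 µM in any single replicate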;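 note: 0% = DMSO with substrate and 100% = DMSO lacking glucose-6-phosphate substrate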
Diaph ctr 10uM: diaphorase inhibitors and chemical oxidizers, confirmation, counter-screen for P. falciparum G6PD inhibitor project, biochemical, fluorescence intensity, 10 µM NADPH; 39% of 820 active; shares compounds with PfG6PD inh; inhibition, % at 20 µM; diaphorase-coupled resazurin reduction, NADPH 10 uM;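 active = average inhibition reaching 50% or more with the compound at 20 µM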;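 note: resorufin red fluorescence formed as diaphorase reduces resazurin using NADPH; 0% = DMSO with enzyme and 100% = DMSO without enzyme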
Diaphorase 30uM: diaphorase inhibitors and chemical oxidizers, confirmation, counter-screen for P. falciparum G6PD inhibitor project, biochemical, fluorescence intensity, 30 µM NADPH | 29% of 820 active | Diaphorase/resazurin coupled assay, resorufin fluorescence | shares compounds with PfG6PD inh | inhibition, % at 20 µM;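 active = inhibition averaging 50% or more, tested at 20 µM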;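 note: 0% = DMSO with enzyme and 100% = DMSO wells lacking diaphorase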
Active calls of the source: *; nt = no result given.

SMILES	GC-B act	Neddyl block	PfG6PD inh	NPR1 activator	A3G deaminase	APOBEC3A inh	PfGluPho conf	others
O=C(O)CSc1nnc(-c2ccccc2Br)n1-c1cccc(C(F)(F)F)c1	nt	11	8	nt	-7	-4	nt
CCOC(=O)C(=CNc1ccc(N2CCCCC2)c(S(=O)(=O)Nc2ccccc2OC)c1)C(=O)OCC	0	nt	65*	5	nt	nt	24
CC1(OC(=O)CCc2ccccc2)C(=O)C=C2C=C(c3ccc(C#N)cc3)N(C3CCCCC3)C=C2C1=O (configuration not stated)	-1	-14	75*	-2	-7	-4	26
O=C(Nc1ccccc1SC(=O)c1ccccc1)c1ccccc1	9	-11	64*	7	nt	nt	21
O=C(c1cccc(F)c1F)N1CCCC(c2nc(-c3cccs3)no2)C1 (configuration not stated)	-2	nt	nt	-2	nt	nt	nt
Cc1ccc(OS(=O)(=O)c2c(C)nn(C)c2Cl)c(C)c1	-2	11	75*	1	-9	-4	34
Cc1ccc2nc(-c3ccc(NC(=O)CSCC(=O)O)cc3)sc2c1	1	nt	-19	2	-3	3	nt
CCOC(=O)c1cnc2ccc(Br)cc2c1NCCO	-5	-297	65*	11	-1	2	16
Cc1cc2[nH]c3c4ccccc4nc(C)c3c2cc1C	-9	nt	75*	-23	nt	nt	8
C=CCn1c(SCC(=O)Nc2ccc(F)cc2)nnc1-c1cnccn1	-1	10	64*	-5	8	4	35
COc1ccc(C(=O)NC(=S)NNC(=O)c2cnccn2)cc1	-6	15	-11	-4	-7	-4	nt
CCn1c(NC(=O)c2ccc(C)cc2)c2ccccc2nc1=O	9	16	72*	3	-3	2	36
COc1ccc(C)cc1Nc1n[n+](-c2ccccc2)c(-c2ccc(OC)c(OC)c2OC)s1	-12	-9	19	-10	-10	-6	nt
COc1cc(O)c2c(c1)OC(c1ccc(O)cc1)CC2=O (configuration not stated)	-4	4	7	0	-7	-1	nt
O=c1[nH]c2ccc(NS(=O)(=O)c3ccc4ccccc4c3)cc2[nH]1	1	-12	42	-3	-8	-1	nt
COc1ccccc1NC(=O)Nc1nn(C)c2cccc(N(C)C)c12	-8	31	64*	-4	-5	-2	21
O=c1[nH]c2ccc(NCc3ccccc3OCc3ccc(Cl)cc3)cc2[nH]1	-15	4	73*	-10	-1	0	47*	Diaph ctr 10uM=-9;Diaphorase 30uM=0
CC(C(=O)Nc1cc([N+](=O)[O-])ccc1Cl)N1CCN(c2ccc(O)cc2)CC1 (configuration not stated)	-4	-37	60*	-3	nt	nt	29
Cc1ccc(C(=O)Nc2nnc(S(=O)(=O)N3CCCCCC3)s2)cc1	-1	1	68*	-2	-12	0	6
O=C(Nc1ccccc1)c1ccc2nc(-c3ccco3)c(-c3ccco3)nc2c1	-12	-20	61*	-9	76	77	-9
CCOC(=O)[C@@]12CCCC3=C1N(CCC3)C(=O)[C@H]2CC(=O)NCCC(C)C	-4	nt	nt	2	nt	nt	nt
Cn1c(=O)[nH]c(=O)c2c1[nH]c(=S)n2CCCc1ccccc1	-2	-7	75*	-4	-6	-2	49*	Diaph ctr 10uM=-34;Diaphorase 30uM=-6
COC(=O)[C@H](C(C)C)N(CCc1cn(CC2CCCCC2)nn1)S(=O)(=O)c1ccccc1Br	6	nt	nt	0	nt	nt	nt
CCN1C(=O)N/C(=C/c2cc(C)n(Cc3ccccc3)c2C)C1=O	6	20	-1	5	-7	-4	nt
COc1cc([N+](=O)[O-])ccc1-c1ccc(/C=C2\C(=O)ON=C2c2ccccc2)o1	10	-35	74*	25	nt	nt	-9
SMILES	GC-B act	Neddyl block	PfG6PD inh	NPR1 activator	A3G deaminase	APOBEC3A inh	PfGluPho conf	others
C=CCN1C(=O)[C@H](CC(=O)N2CCN(C(=O)c3ccco3)CC2)[C@@]2(C(=O)OCC)CCCC=C12	2	nt	nt	-3	nt	nt	nt
COc1ccc(OC)c(Nc2nc(-c3ccncc3)nc3ccccc23)c1	-2	nt	-12	-1	-8	1	nt
COC(=O)c1cc(NCc2ccc3c(c2)OCO3)ccc1N1CCOCC1	5	29	14	2	-5	1	nt
C=CCN(C)CC#Cc1ccccc1C	11	nt	nt	4	nt	nt	nt
C#CCOCCOCCOCCNc1nc(N2CCN(C(=O)CCCCCCCCCCNC(=O)[C@H]([C@@H](C)CC)n3cc(CCCCCN)nn3)CC2)nc(N2CCN(C(=O)CCCCCCCCCCNC(=O)[C@@H]([C@H](C)O)n3cc(C)nn3)CC2)n1	nt	-10	55	nt	5	0	nt
COC(=O)c1c(C)n(-c2ccccc2)c2ccc(O)cc12	-7	30	63*	7	-4	2	28
COc1ccc2c(c1)CCCN2C(=O)C1CCCN(S(=O)(=O)c2ccc(Cl)s2)C1 (configuration not stated)	-7	nt	nt	-6	nt	nt	nt
Cc1cc(O)c(C(C)C)cc1N=Cc1ccc(N(C)C)cc1	-15	-10	106*	-7	nt	nt	83*	Diaph ctr 10uM=87*;Diaphorase 30uM=43
O=C(CSCc1ccc(Cl)cc1)N/N=C/c1ccccc1	3	-6	118*	-1	1	2	93*	Diaph ctr 10uM=90*;Diaphorase 30uM=80*
Cc1cc(C)nc(NNS(=O)(=O)c2ccc(Cl)cc2)n1	-10	10	59*	-1	8	3	13
NC(=S)NNc1ccc(Cl)c(Cl)c1	-4	13	65*	2	1	-2	10
Cc1oc2c(c1C(=O)N1CCC(C)CC1)C(=O)c1ccccc1C2=O	0	nt	-8	0	-2	-3	nt
